Hits are enriched below; roughly 5.3% of the tested compounds scored in any of these assays.
FMDV antiviral = foot and mouth disease virus antiviral activity | FMDV antiviral cell-based qHTS | Potency, µM (series often up to 57.9 µM), usual class: inhibitors | hit rate 1.2% among 410,000; calls by dose curve; tested in HEK293T cells; further: read-out not given here; nearly all actives have a fitted effect of over 45% in size
LASV entry inh = inhibitors of Lassa virus binding or cell entry; Potency, µM (top dose mostly 37.9 µM), actives largely listed as inhibitors; hit rate 1.2% among 300,000; Lassa virus pseudotype entry inhibition, cell reporter; calls by dose curve; tested in HEK293 cells; further: nearly all actives have a fitted effect of over 50% in size
Marburg entry inh = blocks Marburg virus binding to or entry into cells; Potency, µM (top dose mostly 37.8 µM), hits mostly inhibitors; hit rate 1.8% among 300,000; Marburg virus pseudotyped entry inhibition, cell reporter; AID 540276; calls by dose curve; tested in HEK293 cells
Vaccinia Venus = inhibitors of vaccinia virus (Venus reporter); hit rate 0.46% among 330,000; Vaccinia virus Venus reporter expression, fluorescence; Potency, µM (highest dose often 36.5 µM), hits mostly inhibitors; AID 720580; calls by dose curve; tested in A549 cells; further: nearly all actives have a fitted effect of over 30% in size
HCV inhibitor = blocks hepatitis C virus. Huh7.5.1 HCVcc-Cre infection, luciferase reporter, 44 h. Potency, µM (series often up to 41.8 µM), usual class: inhibitors. hit rate 3.4% among 340,000. AID 651820; active means well fitted inhibition curve with a large enough effect; inconclusive means small, poorly fitted or top-dose-only effect, or another doubt; inactive means no such curve, though single readings can be large or run the other way
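Compounds are dispensed onto cells plated 4 h earlier at 1,000 per well, with HCVcc-Cre virus (about 0.5 moi) added next. Following 44 h of culture, luminescent signal is measured for 15 sec after 15 min with substrate at room temperature.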
Vaccinia mCherry = inhibitors of vaccinia virus infection (mCherry reporter signal); hit rate 0.63% among 310,000; Vaccinia virus mCherry reporter infection, fluorescence; AID 720579; Potency, µM (series often up to 36.5 µM), usual class: inhibitors; calls by dose curve; tested in A549 cells; further: nearly all actives have a fitted effect of over 35% in size
Numbers stand for hits; ! = not active in a repeat; [ ] = another dose, or the depositor's remark.

COc1cc(CCN2C(=O)NC(c3ccccc3)C(C(C)=O)=C2C)cc(OC)c1OC (centres undefined) was read as Marburg entry inh inactive.
`C=CCC[C@@H](Cc1ccc(F)cc1)C(=O)OC[C@@H](Cc1c[nH]c2ccccc12)NC(=O)[C@@H](CC=C)CC(=O)NCCO` gave FMDV antiviral inactive, Vaccinia Venus inactive, HCV inhibitor inactive and Vaccinia mCherry inactive.
`COC[C@@H](OC(C)=O)[C@H]1OCc2ccccc2[C@@H]1C=Cc1ccccc1` gave Marburg entry inh inactive.
`CSc1cccc(CNC(=O)C2CCC(=O)N(CCc3ccccc3)C2)c1` (centres undefined) gave FMDV antiviral inactive, Vaccinia Venus inactive and Vaccinia mCherry inactive.
`CC(C)(C)c1ccc(-c2nc(S(=O)(=O)c3ccccc3)c(N3CCOCC3)o2)cc1` gave FMDV antiviral inactive, LASV entry inh inconclusive, Marburg entry inh inconclusive, Vaccinia Venus inactive and Vaccinia mCherry inactive.
Clc1ccc2nc(-c3ccc(Cl)nc3)[nH]c2c1 was read as FMDV antiviral inactive, LASV entry inh inconclusive, Marburg entry inh 7.9µM, Vaccinia Venus inactive, HCV inhibitor inconclusive and Vaccinia mCherry inactive.
`CCOc1ccc(C(C)=O)cc1COC(=O)C1=COCCO1` gave FMDV antiviral inactive, LASV entry inh inactive, Marburg entry inh inactive, Vaccinia Venus inactive and HCV inhibitor 10µM.
CC1=C(c2ccc(C)c(C)c2)S(=O)(=O)N=C1N1CCC(C(=O)NCCc2ccc(Cl)cc2)CC1 was read as FMDV antiviral inactive, Marburg entry inh 3.98µM, Vaccinia Venus inactive[7.34 µM] and Vaccinia mCherry inactive[7.34 µM].
CCn1c(O)c(C(=O)C[C@@H]2NCCc3ccccc32)c(=O)n(CC)c1=S was read as Marburg entry inh inactive.
CCCCN(CC)C(=O)CSc1nc2n[nH]c(C)c2c(=N)n1-c1cccc(C)c1 was read as FMDV antiviral inconclusive, LASV entry inh inactive, Vaccinia Venus inconclusive, HCV inhibitor 11.2µM and Vaccinia mCherry inconclusive.
CC(=O)COc1nc2c(c(-c3ccco3)c1C#N)CCc1ccccc1-2 was read as FMDV antiviral inactive, LASV entry inh inconclusive, Marburg entry inh inactive, Vaccinia Venus inactive[7.34 µM], HCV inhibitor 11.2µM and Vaccinia mCherry inactive[7.34 µM].
Cc1ccc(-n2ncc3c(NC(C)c4ccccc4)ncnc32)cc1 (centres undefined) was read as FMDV antiviral inactive, LASV entry inh inactive, Vaccinia Venus inactive and Vaccinia mCherry inactive.
`COc1ccc(C(=O)Nc2nnc(SCc3cc(=O)c4cccc(F)c4[nH]3)s2)cc1` gave FMDV antiviral inactive, LASV entry inh inconclusive, Vaccinia Venus inactive and Vaccinia mCherry inactive.
For CC1CC(CCN)(c2ccccc2)C(C)CN1C (centres undefined) the results were FMDV antiviral inactive, LASV entry inh inactive, Marburg entry inh 4µM, Vaccinia Venus inactive[7.34 µM], HCV inhibitor inactive and Vaccinia mCherry inactive[7.34 µM].
For O=C(COC(=O)CC(c1ccccc1)c1ccccc1)NCc1ccccc1 the results were FMDV antiviral inconclusive, LASV entry inh 12µM, Marburg entry inh inactive and HCV inhibitor inactive.
For COc1ccc([N+](=O)[O-])cc1NC(=O)C(C)N(C)Cc1cccc(OC)c1OC (centres undefined) the results were FMDV antiviral inconclusive, LASV entry inh inconclusive, Marburg entry inh inconclusive, Vaccinia Venus inactive, HCV inhibitor 35µM and Vaccinia mCherry inactive.
CN1CCN(c2ccc([N+](=O)[O-])c(-n3nc(-c4ccccc4)c4ccccc4c3=O)c2)CC1 was read as FMDV antiviral inactive, LASV entry inh inconclusive, Marburg entry inh inconclusive, Vaccinia Venus inconclusive, HCV inhibitor 4.5µM and Vaccinia mCherry inconclusive.
Screening CC(Oc1ccccc1F)C(=O)NCC1(N2CCOCC2)CCCCC1 (centres undefined) returned FMDV antiviral inactive, LASV entry inh inactive, Marburg entry inh inactive, Vaccinia Venus inactive and Vaccinia mCherry inactive.
Screening CCCN(CC1CC1)c1nc(N)c2c(N)nc(OC)cc2c1C#N returned FMDV antiviral inconclusive, LASV entry inh inactive, Marburg entry inh inconclusive, Vaccinia Venus inconclusive, HCV inhibitor inactive and Vaccinia mCherry 11.2µM.
`CN(C)S(=O)(=O)c1cccc(NC(=O)COC(=O)c2ccc3ccccc3n2)c1` gave FMDV antiviral inactive and HCV inhibitor inactive.
Screening Cc1cc(-c2ccccc2)nc(N2CCN(c3ccccn3)CC2)n1 returned LASV entry inh 4.6µM, Marburg entry inh 9.2µM, Vaccinia Venus inactive, HCV inhibitor inconclusive and Vaccinia mCherry inactive.
CN(C)S(=O)(=O)N1CCC(Oc2cccc(C(=O)NC3CCCCC3)c2)CC1 was read as FMDV antiviral inconclusive, LASV entry inh inconclusive, Marburg entry inh inactive, Vaccinia Venus inactive, HCV inhibitor 5.6µM and Vaccinia mCherry inactive.
For CCNc1ncc2nc(-c3cc(F)cc(F)c3)c(=O)n(CCC#N)c2n1 the results were FMDV antiviral inactive.
For CC1=C(c2ccc(F)cc2)S(=O)(=O)N=C1N1CCC(C(=O)NCCc2cccc(C)c2)CC1 the results were FMDV antiviral inactive, LASV entry inh inactive, Vaccinia Venus inactive and Vaccinia mCherry inactive.
For COc1cccc(/C=C/C(=O)c2c(O)cc(C)oc2=O)c1O the results were FMDV antiviral 20µM, LASV entry inh inactive, Marburg entry inh inconclusive, Vaccinia Venus inactive, HCV inhibitor inactive and Vaccinia mCherry inactive.
`CCOC(=O)c1c(-c2cccs2)csc1NC(=O)CN1CC(C)OC(C)C1` (centres undefined) gave FMDV antiviral inconclusive, LASV entry inh inconclusive, Marburg entry inh 11.2µM, Vaccinia Venus inactive, HCV inhibitor inconclusive and Vaccinia mCherry inactive.
`Cc1nn(-c2ccccc2)c(C)c1NC(=O)COc1cc(F)ccc1[N+](=O)[O-]` gave FMDV antiviral 25µM and HCV inhibitor inconclusive.
For O=C(Nc1nc2n(n1)C(c1ccc(F)cc1)C=C(c1ccccc1)N2)c1cccc([N+](=O)[O-])c1 (centres undefined) the results were FMDV antiviral inactive, LASV entry inh inactive, Marburg entry inh inactive, Vaccinia Venus inactive and Vaccinia mCherry inactive.
`COC(=O)C1CCN(Cc2ccc3c(c2)CN(C(=O)C2Cc4ccccc4O2)CCO3)CC1` (centres undefined) gave FMDV antiviral inactive, Vaccinia Venus inactive and Vaccinia mCherry inactive.
CCOC(=O)C1=C(C)NC(C)=C(C(=O)OCC)C1C(=O)OCC(=O)N1c2ccccc2CC1C (centres undefined) was read as FMDV antiviral inactive, LASV entry inh inconclusive, Marburg entry inh 13µM!, Vaccinia Venus inactive, HCV inhibitor inconclusive and Vaccinia mCherry inactive.
Screening Cc1ccc(C(=O)NCCSC(C)(C)C)cc1 returned FMDV antiviral inactive, LASV entry inh 10µM, Marburg entry inh 8.9µM, Vaccinia Venus inactive and HCV inhibitor inactive.
CCCCc1nnc(NC(=O)c2ccccc2OCc2c(C)noc2C)s1 was read as FMDV antiviral inactive, LASV entry inh inactive, Marburg entry inh inactive, Vaccinia Venus inactive, HCV inhibitor inactive and Vaccinia mCherry inactive.
Screening O=C(OCc1ccccc1F)c1cnc(Cl)c(Cl)c1 returned FMDV antiviral inactive, LASV entry inh inactive, Marburg entry inh inactive, Vaccinia Venus inactive, HCV inhibitor inactive and Vaccinia mCherry inactive.
For Cc1cc(C)nc(NC(=NCCc2c[nH]c3ccccc23)NC(=O)Nc2ccc(Cl)c(Cl)c2)n1 the results were FMDV antiviral inactive, LASV entry inh inactive, Marburg entry inh inconclusive, Vaccinia Venus inactive, HCV inhibitor inconclusive and Vaccinia mCherry inactive.
